Hits are enriched below; roughly 3.9% of the tested compounds scored in any of these assays.
Peg3 prom inh – inhibitors of Peg3 promoter | inhibition, % at 20 µM | HeLa PEG-Prom luciferase reporter, luminescence, overnight | 360,000 tested, 1.7% active;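 active = inhibition of at least 50% at 20 µM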
HIF-2a inh – inhibitors of HIF-2a; inhibition, % at 18.8 µM; AID 624352; 786-0 RCC cells HIF-2a reporter, luciferase luminescence, overnight; 360,000 tested, 0.72% active;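 active = inhibition of the luminescence signal of 40% or more relative to plate controls, in a single-dose primary screen at 18.75 µM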
TWEAK Fn14 block – inhibitors of TWEAK-Fn14 interaction signaling. TWEAK-stimulated Fn14 reporter cells, luciferase luminescence, 8 h. 360,000 tested, 2% active. AID 1159606. inhibition, % at 10 µM; in the data active = inhibition above about 50%
KKLEB cytotox – counter-screen for CF NF-kB inhibitors: cytotoxicity. activity change (cytotoxicity), % at 5 µM. KKLEB CF airway cells viability, ATPlite luminescence, overnight; active compounds read low; cells stimulated with P. aeruginosa culture filtrate. 360,000 tested, 0.36% active. AID 602141;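 active = corrected activity change at or below -50% at 5 µM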
CF NFkB block – blocks PAF-induced NF-kB reporter in cystic fibrosis cells; KKLEB NF-kB-GFP reporter, GFP fluorescence overnight; inhibition, % at 5 µM; 360,000 tested, 0.86% active; AID 588850;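 active = at least 50% inhibition at 5 µM, scaled per plate between neutral and stimulator controls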;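 note: PAF is a Pseudomonas aeruginosa culture filtrate used as stimulus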
TROY signal inh – blocks TROY-dependent signaling in reporter cells; AID 1347056; Q293 LMP1-TROYcd NF-kB luciferase reporter, 4 h; inhibition, % at 10 µM; 360,000 tested, 0.98% active;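 active = compounds whose plate-normalised and pattern-corrected inhibition of the luciferase reporter signal at the single screening dose is 50% or more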
Mdm2-MdmX confirm – confirmation of inhibitors of human Mdm2/MdmX interaction, set 2 | SaOS-2 split-luciferase Mdm2/MdmX complementation, luminescence | shares compounds with HIF-2a inh | AID 504601 | 740 tested, 99% active | inhibition, % at 8 µM;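 active = mean inhibition of the luminescence signal across two replicates at or above 26 percent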
Target sequence (O15151 whole entry, looked up): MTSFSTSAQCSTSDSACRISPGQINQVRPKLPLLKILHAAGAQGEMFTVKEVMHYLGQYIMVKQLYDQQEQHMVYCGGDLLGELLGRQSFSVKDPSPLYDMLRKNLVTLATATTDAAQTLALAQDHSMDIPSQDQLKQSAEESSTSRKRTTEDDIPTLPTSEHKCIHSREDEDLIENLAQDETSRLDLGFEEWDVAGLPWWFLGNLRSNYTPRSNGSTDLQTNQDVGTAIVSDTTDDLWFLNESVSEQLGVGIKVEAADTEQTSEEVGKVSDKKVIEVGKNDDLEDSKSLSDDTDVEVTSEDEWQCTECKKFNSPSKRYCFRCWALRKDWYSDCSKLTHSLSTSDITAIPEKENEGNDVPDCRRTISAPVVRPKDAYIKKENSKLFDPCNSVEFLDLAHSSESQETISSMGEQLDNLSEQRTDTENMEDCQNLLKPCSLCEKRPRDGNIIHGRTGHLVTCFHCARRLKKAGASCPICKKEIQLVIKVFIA
Target sequence (Q00987 whole entry, looked up): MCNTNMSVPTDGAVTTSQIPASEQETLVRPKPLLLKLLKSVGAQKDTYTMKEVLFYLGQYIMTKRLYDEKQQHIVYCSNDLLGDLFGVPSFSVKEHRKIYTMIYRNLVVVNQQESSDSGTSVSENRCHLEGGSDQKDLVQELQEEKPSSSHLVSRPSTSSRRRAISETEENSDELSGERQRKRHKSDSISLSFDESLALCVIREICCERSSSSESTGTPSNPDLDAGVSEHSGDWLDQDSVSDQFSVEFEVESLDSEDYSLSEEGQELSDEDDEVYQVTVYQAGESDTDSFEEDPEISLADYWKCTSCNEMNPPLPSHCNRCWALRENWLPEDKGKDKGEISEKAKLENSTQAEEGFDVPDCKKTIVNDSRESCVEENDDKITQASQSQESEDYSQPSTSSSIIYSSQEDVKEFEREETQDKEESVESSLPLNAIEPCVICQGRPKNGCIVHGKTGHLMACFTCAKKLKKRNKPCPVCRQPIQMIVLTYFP
HIF-2a inh conf – confirmation of HIF-2a inhibitors | 1,800 tested, 56% active | inhibition, % at 18.8 µM | shares compounds with HIF-2a inh | AID 651580 | 786-0 RCC cells, HIF-2a luciferase reporter luminescence, overnight;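 active = mean inhibition across four replicates of at least 40 percent at the single tested concentration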
HIF-1a cs – HIF-1a inhibition counter-screen for HIF-2a hits | inhibition, % at 18.8 µM | MiaPaCa-2 HIF-1a luciferase reporter, desferoxamine, overnight | shares compounds with HIF-2a inh | 1,800 tested, 72% active;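 active = mean inhibition of the reporter signal across four replicates at the single tested dose of 50% or more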
Each line names hits and unclear results; the compound was inactive in the other large screens (follow-up assays come after a bar, where shown).

CN1CC2=Cc3ccccc3OC23Oc2ccccc2C=C3C1	Peg3 prom inh 69, HIF-2a inh 92 | HIF-2a inh conf inactive | HIF-1a cs 79
O=C1CCCN1c1ccc(S(=O)(=O)N2CCN(c3ccccn3)CC2)cc1	none
CCCc1nc2ccccc2c(C(=O)N(CC)CC(=O)NCc2cccs2)c1CC	none
O=C1CCCN1C1CCN(Cc2ccccc2)S(=O)(=O)N1 (stereo unspecified)	none (no result: Peg3 prom inh, KKLEB cytotox, CF NFkB block)
CCN(CC)c1ccc(C(=O)NNC(=O)CCNC(=O)c2ccccc2)cc1	none
N#CC1=C(N)Oc2n[nH]c(-c3cccs3)c2C1C1CCCCC1 (stereo unspecified)	HIF-2a inh 40 | HIF-2a inh conf inactive | HIF-1a cs inactive
O=C1C=C(c2ccc3[nH]ccc3c2)C[C@@H](c2ccc(F)cc2)C1	none
CCN(CC)Cc1c(O)ccc2c([N+](=O)[O-])c(C)n(-c3ccc(OC)cc3)c12	TWEAK Fn14 block 74, CF NFkB block 82 | Mdm2-MdmX confirm 84
Cc1ccc(S(=O)(=O)N(C)C)cc1NC(=O)COC(=O)COc1ccc2c(c1)CCC2	none
C(=N\Nc1nc2ccccc2s1)/c1ccccn1	none (no result: Peg3 prom inh, HIF-2a inh, TWEAK Fn14 block, KKLEB cytotox, CF NFkB block, TROY signal inh) | Mdm2-MdmX confirm 95
COc1ccc(-n2c(C)cc(C(=O)CN3CCCCC3)c2C)cc1	none
CCS(=O)(=O)c1ncc(Cl)c(C(=O)Nc2ccc(S(=O)(=O)N3CCC(C)CC3)cc2)n1	Peg3 prom inh 104.8, HIF-2a inh 86.2, TWEAK Fn14 block 95.4, KKLEB cytotox -105.4, CF NFkB block 98.0, TROY signal inh 85.0 | Mdm2-MdmX confirm 102.7 | HIF-2a inh conf 99.2 | HIF-1a cs 102.7
Cc1nc(SCc2cccc(C(=O)O)c2)nc2c1CCCC2	HIF-2a inh 86 | HIF-2a inh conf 84 | HIF-1a cs inactive
COC(=O)COc1ccc(S(=O)(=O)N2CCN(c3ccccc3F)CC2)cc1	HIF-2a inh 66 | HIF-2a inh conf inactive | HIF-1a cs inactive
Cc1cc(Br)cn2c(Cc3ccccc3)c(C3CCCCC3)nc12	none (no result: Peg3 prom inh, KKLEB cytotox, CF NFkB block)
COC(=O)c1ccccc1NC(=O)CSc1nc(Nc2ccccc2)nc(N2CCOCC2)n1	HIF-2a inh 40.6 | HIF-2a inh conf inactive | HIF-1a cs 70.2
Cc1cc(N)c2cc(NC(=O)/C=C/c3ccccc3Cl)ccc2n1	Peg3 prom inh 103.8, HIF-2a inh 96.3, TROY signal inh 81.0 | Mdm2-MdmX confirm 103.0 | HIF-2a inh conf 95.4 | HIF-1a cs 107.7
Cc1ccc(S(=O)(=O)N2CCOCC2)cc1NC(=O)CN1CCN(C)CC1	none
N#Cc1cc2c(nc1SCC(=O)Nc1sc3c(c1C#N)CCC3)CCC2	none
COc1ccccc1N1CCN(CCCNC(=O)Nc2ccccc2C)CC1	none
O=C(NC1CCCCC1)c1n[nH]c2c1CCCCC2	Peg3 prom inh 56, HIF-2a inh 44, TWEAK Fn14 block 99, TROY signal inh 83 | HIF-2a inh conf 75 | HIF-1a cs 74
COc1cc(/C=C(/C(=O)c2cccs2)c2nc3ccccc3[nH]2)cc(OC)c1O	Peg3 prom inh 100, HIF-2a inh 79 | Mdm2-MdmX confirm 103 | HIF-2a inh conf 57 | HIF-1a cs 102
CCCC(=O)OCCNc1cc(SCc2ccco2)c2nonc2c1[N+](=O)[O-]	none
CC(=O)Nc1ccc(OS(=O)(=O)c2ccc(C)cc2C)cc1	HIF-2a inh 80 | HIF-2a inh conf 88 | HIF-1a cs inactive
Nc1ccc(-c2cc3ccccc3c(=O)o2)cc1	HIF-2a inh 82 | HIF-2a inh conf 91 | HIF-1a cs 54
COc1cc(C=C2C(=O)C=CC2=O)ccc1O	HIF-2a inh 84 (no result: Peg3 prom inh, KKLEB cytotox, CF NFkB block) | HIF-2a inh conf 99 | HIF-1a cs 95
Clc1nc2c(-c3ccccc3)nnn2c2ccccc12	Peg3 prom inh 103 | Mdm2-MdmX confirm 103
CC(=O)Nc1ccc(Nc2cc(C)nc3c(-c4ccccc4)cnn23)cc1	HIF-2a inh 52.8, TWEAK Fn14 block 67.8 | HIF-2a inh conf 77.7 | HIF-1a cs 92.5
O=C(Nc1nnc(C2CC2)s1)C1CCCO1 (stereo unspecified)	none
CCCC(=O)OCCNc1cc(Sc2nccn2C)c2nonc2c1[N+](=O)[O-]	Peg3 prom inh 110, HIF-2a inh 87 | HIF-2a inh conf 82 | HIF-1a cs 104
Nc1ccc(/C=C/C(=O)c2ccco2)cc1	none
CCOC(=O)C1Nc2ccc(C(F)(F)F)cc2C2c3ccccc3CC12 (stereo unspecified)	none | Mdm2-MdmX confirm 65.8
CC[C@@]1(O)C(=O)OCc2c1cc1n(c2=O)Cc2cc3c(N)cccc3nc2-1	Peg3 prom inh 72.2, TWEAK Fn14 block 69.8, CF NFkB block 75.5, TROY signal inh 62.6 | Mdm2-MdmX confirm 100.5
Cc1noc(/C=C/c2cccnc2)c1[N+](=O)[O-]	HIF-2a inh 47.7 | HIF-2a inh conf inactive | HIF-1a cs 56.2
COc1cccc(C2CC(c3cccc(OC)c3)n3nc(N)nc3N2)c1 (stereo unspecified)	none
CC(=O)NC12CC3CC(C1)CC(C(=O)OCC(=O)c1cc(C)n(C)c1C)(C3)C2	none
CC(Sc1nnc(C2CC2)n1C1CC1)C(=O)N(C)C1(C#N)CCCCC1 (stereo unspecified)	none
COc1ccccc1NC(=O)C(C)OC(=O)Cc1n[nH]c(=O)c2ccccc12 (stereo unspecified)	none
Cc1ccc(NC(=O)c2nc(S(=O)(=O)Cc3ccccc3)ncc2Cl)cc1	Peg3 prom inh 100.5, HIF-2a inh 94.6, TWEAK Fn14 block 67.1, KKLEB cytotox -99.8, CF NFkB block 92.0, TROY signal inh 79.7 | Mdm2-MdmX confirm 102.2 | HIF-2a inh conf 98.3 | HIF-1a cs 96.1
